Test [1] in a line: qHTS assay to identify small molecule antagonists of the sonic hedgehog signaling (Shh) pathway (AID 1259369; calls by dose curve; note: nearly all actives have a fitted effect of over 45% in size; note: potency is the fitted concentration of half-maximal effect). In a few lines: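 Gli1 transcriptional reporter (firefly Luc) in NIH/3T3 background, conditioned-medium activated. 24hr exposure, luminescence endpoint.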
On the technique in general: qHTS replaces the single test concentration by a dilution series.

The target in test [2] is Estrogen receptor beta (Homo sapiens) (UniProt Q92731). As to the kind of experiment: qHTS assay to identify small molecule agonists of the estrogen receptor beta (ER-beta) signaling pathway (AID 1259377; active = well fitted activation curve with a large enough effect in the signal ratio in the repeat runs, not every such curve was filed as active; the % refers to the signal ratio). The method in brief:
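Reporter cells (HEK293T, ER-beta-UAS-bla) receive compounds or DMSO after a 6 hr pre-incubation. They then incubate 16 hr at 37C/5% CO2, and fluorescence from LiveBLAzer B/G substrate is measured after 2 hours at room temperature.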

Test [3] can be described thus: qHTS assay to identify small molecule agonists of the androgen receptor (AR) signaling pathway in the presence of an antagonist - cell viability counter screen (AID 1259379).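 Note: MDA-kb2 human breast cancer cells carrying an MMTV luciferase reporter; series mostly up to about 92 µM; nearly all actives have a fitted effect of over 25% in size.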 The method in brief:
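Counter screen for cell viability run in parallel with the AR agonist-mode luciferase assay. MDA-kb2 cells were co-treated with nilutamide (3.0uM final) and compounds, then incubated 16 hr at 37C, and CellTiter-Fluor fluorescence was measured.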

Test [4] can be described thus: qHTS assay to identify small molecule agonists of the estrogen receptor beta (ER-beta) signaling pathway - cell viability counter screen (AID 1259380). Note: nearly all actives have a fitted effect of over 30% in size. In a few lines: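 In this qHTS counter screen, HEK293T cells carrying an ER-beta/UAS beta-lactamase reporter, grown in 2% charcoal-stripped FBS, received compound for 16 hr; ATP-based CellTiter-Glo luminescence was then read after 30 min at room temperature.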

Test [5] can be described thus: qHTS assay to identify small molecule antagonists of the estrogen receptor beta (ER-beta) signaling pathway - cell viability counter screen (AID 1259382). Note: series mostly up to about 92 µM; nearly all actives have a fitted effect of over 55% in size. The method in brief: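 HEK293T ER-beta-UAS-bla, 2% charcoal-stripped FBS; compounds + 1nM E2 16 hr 37C; CellTiter-Glo luminescence, 30 min RT.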
In test [6] the target is Estrogen receptor (Homo sapiens) (UniProt P03372). As to the kind of experiment: qHTS assay to identify small molecule agonists of the estrogen receptor alpha (ER-alpha) signaling pathway in the presence of an antagonist (AID 1259383; calls by dose curve; note: nearly all actives have a fitted effect of over 15% in size; note: potency is the fitted concentration of half-maximal effect; for activation: top concentration of the series differs between compounds). In a few lines: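 ER-alpha agonism measured under antagonist challenge: 10.0nM ICI-182,780 (final) plus compound, 15 concentrations, 22hr, VM7Luc4E2 ERE-luciferase cells. Read by luminescence.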
Estrogen receptor (Homo sapiens), sequence (P03372 whole entry, looked up): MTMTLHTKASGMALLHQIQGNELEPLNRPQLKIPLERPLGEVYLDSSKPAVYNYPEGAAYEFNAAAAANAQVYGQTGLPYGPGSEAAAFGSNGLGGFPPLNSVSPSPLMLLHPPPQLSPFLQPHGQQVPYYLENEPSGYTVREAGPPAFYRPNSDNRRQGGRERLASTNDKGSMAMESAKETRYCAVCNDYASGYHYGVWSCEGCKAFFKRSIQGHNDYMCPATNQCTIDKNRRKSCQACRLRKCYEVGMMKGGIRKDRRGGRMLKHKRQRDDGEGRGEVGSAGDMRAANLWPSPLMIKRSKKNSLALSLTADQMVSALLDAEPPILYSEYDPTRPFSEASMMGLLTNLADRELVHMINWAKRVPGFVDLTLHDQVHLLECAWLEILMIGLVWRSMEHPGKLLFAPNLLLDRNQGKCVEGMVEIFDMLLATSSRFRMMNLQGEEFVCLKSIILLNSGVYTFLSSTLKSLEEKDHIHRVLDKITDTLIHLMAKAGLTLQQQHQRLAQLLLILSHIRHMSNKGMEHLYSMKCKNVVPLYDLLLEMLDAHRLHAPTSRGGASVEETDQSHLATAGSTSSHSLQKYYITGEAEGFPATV

Test [7] in a line: qHTS assay to identify small molecule agonists or antagonists of the thyroid stimulating hormone receptor (TSHR) signaling pathway - wild type cell line counter screen (AID 1259384; calls by dose curve). In a few lines: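 Wild-type HEK293 cells were plated 18 h at 37 C/5% CO2, pin-dosed with compound plus Ro20-1724 medium, held 30 min at room temperature, then given cAMP-d2 and anti-cAMP-cryptate; fluorescence was read after 1 h. Fifteen concentrations, triplicate.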

Test [8] has as its target Thyrotropin receptor (Homo sapiens) (UniProt P16473). As to the kind of experiment: qHTS assay to identify small molecule antagonists of the thyroid stimulating hormone receptor (TSHR) signaling pathway (AID 1259385; calls by dose curve; note: nearly all actives have a fitted effect of over 20% in size; note: potency is the fitted concentration of half-maximal effect). The method in brief:
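TSHR-HEK293 cells were plated and held 18 h at 37C/5% CO2, then given compound plus Ro20-1724 and stimulated with TSH at 1.5 ng/mL final. After 30 min at room temperature, cAMP was detected with cAMP-d2/anti-cAMP-cryptate (1 h) by fluorescence.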

Test [9] deals with Progesterone receptor (Homo sapiens) (UniProt P06401). As to the kind of experiment: qHTS assay to identify small molecule agonists of the progesterone receptor (PR) signaling pathway (AID 1346784; calls by dose curve; note: nearly all actives have a fitted effect of over 30% in size). In a few lines:
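Reporter assay, GripTite PR-UAS-bla HEK 293T cells: 16 hr exposure to DMSO-dissolved compounds at 37C, 5% CO2, in steroid-depleted (2% charcoal-stripped FBS) medium; beta-lactamase measured by FRET fluorescence.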

Test [10] can be described thus: qHTS assay to identify small molecule antagonists of the TGF-beta/Smad signaling pathway - cell viability counter screen (AID 1346824). Note: nearly all actives have a fitted effect of over 50% in size. In a few lines: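 SBE-bla HEK 293T cells were plated overnight at 37 C, then given compounds in DMSO plus TGF-beta1 (added as 0.25 ng/mL solution) for 5 hr. After the bla read, CellTiter-Glo was added to the same wells and luminescence read after 30 min at room temperature.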

Test [11] can be described thus: qHTS assay to identify small molecule agonists of the TGF-beta/Smad signaling pathway - cell viability counter screen (AID 1346829). Note: top concentration of the series differs between compounds; nearly all actives have a fitted effect of over 45% in size. In a few lines:
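Tox21 qHTS format: SBE-bla HEK 293T cells treated with DMSO-dissolved compounds for 5 hr; CellTiter-Glo luminescence after 30 min at room temperature.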

The nature of test [12]: qHTS assay to identify small molecule agonists of the TGF-beta/Smad signaling pathway (AID 1346859; active = well fitted activation curve with a large enough effect in the signal ratio in the repeat runs, not every such curve was filed as active; the % refers to the signal ratio; note: series mostly up to about 77 µM). The method in brief: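 Screening used HEK 293T SBE-bla cells at 4,000/well. Test agents: 5 hr, 37 C. Detection: FRET substrate, 2 hr RT, then excitation 405 nm with emissions at 460 and 530 nm.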
Test [13] concerns the target Thyrotropin-releasing hormone receptor (Homo sapiens) (UniProt P34981). As to the kind of experiment: qHTS assay to identify small molecule antagonists of the thyrotropin-releasing hormone receptor (TRHR) signaling pathway (AID 1346877; active = well fitted inhibition curve with a large enough effect in the repeat runs, not every such curve was filed as active; note: series mostly up to about 51 µM). In a few lines: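 Human TRHR in HEK293 cells; inhibition of the intracellular calcium rise triggered by 1 nM TRH was followed by fluorescence over 3 min. Compounds were run at 15 concentrations, three replicates each.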

Test [14] has the same target. The test can be described thus: qHTS assay to identify small molecule agonists of the thyrotropin-releasing hormone receptor (TRHR) signaling pathway (AID 1346891; calls by dose curve; note: series mostly up to about 58 µM). In a few lines: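 Readout was intracellular calcium fluorescence in TRHR-Hek293 cells. Cells were incubated 18 h, dye-loaded 2 h at 37 °C, and treated with compound in agonist mode.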
A short description of test [15]: qHTS assay to identify small molecule agonists of the estrogen receptor alpha (ER-alpha) signaling pathway in the presence of an antagonist - cell viability counter screen (AID 1259386).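 Note: series mostly up to about 92 µM; cells exposed to compounds for 22 h at 37 °C before the viability read; nearly all actives have a fitted effect of over 30% in size.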 In a few lines: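 Steps: 5-day stripped-FBS culture; seed and incubate 24hr; add ICI-182,780 (10.0nM final); pin 15-point compound titration; incubate 22hr at 37C; add CellTiter-Fluor at 21hr; read fluorescence.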

For test [16], the target named is Progesterone receptor (Homo sapiens) (UniProt P06401). As to the kind of experiment: qHTS assay to identify small molecule antagonists of the progesterone receptor (PR) signaling pathway (AID 1346795; active = well fitted inhibition curve with a large enough effect in the signal ratio in the repeat runs, not every such curve was filed as active; the % refers to the signal ratio; note: potency is the fitted concentration of half-maximal effect). The method in brief: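 Stimulus R5020 at 1 nM final; cells HEK293T PR-UAS-bla; medium with 2% charcoal-stripped FBS; compound exposure 16 hr at 37C, 5% CO2; detection by FRET beta-lactamase substrate, 2 hr, room temperature.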
Progesterone receptor (Homo sapiens), sequence (P06401 whole entry, looked up): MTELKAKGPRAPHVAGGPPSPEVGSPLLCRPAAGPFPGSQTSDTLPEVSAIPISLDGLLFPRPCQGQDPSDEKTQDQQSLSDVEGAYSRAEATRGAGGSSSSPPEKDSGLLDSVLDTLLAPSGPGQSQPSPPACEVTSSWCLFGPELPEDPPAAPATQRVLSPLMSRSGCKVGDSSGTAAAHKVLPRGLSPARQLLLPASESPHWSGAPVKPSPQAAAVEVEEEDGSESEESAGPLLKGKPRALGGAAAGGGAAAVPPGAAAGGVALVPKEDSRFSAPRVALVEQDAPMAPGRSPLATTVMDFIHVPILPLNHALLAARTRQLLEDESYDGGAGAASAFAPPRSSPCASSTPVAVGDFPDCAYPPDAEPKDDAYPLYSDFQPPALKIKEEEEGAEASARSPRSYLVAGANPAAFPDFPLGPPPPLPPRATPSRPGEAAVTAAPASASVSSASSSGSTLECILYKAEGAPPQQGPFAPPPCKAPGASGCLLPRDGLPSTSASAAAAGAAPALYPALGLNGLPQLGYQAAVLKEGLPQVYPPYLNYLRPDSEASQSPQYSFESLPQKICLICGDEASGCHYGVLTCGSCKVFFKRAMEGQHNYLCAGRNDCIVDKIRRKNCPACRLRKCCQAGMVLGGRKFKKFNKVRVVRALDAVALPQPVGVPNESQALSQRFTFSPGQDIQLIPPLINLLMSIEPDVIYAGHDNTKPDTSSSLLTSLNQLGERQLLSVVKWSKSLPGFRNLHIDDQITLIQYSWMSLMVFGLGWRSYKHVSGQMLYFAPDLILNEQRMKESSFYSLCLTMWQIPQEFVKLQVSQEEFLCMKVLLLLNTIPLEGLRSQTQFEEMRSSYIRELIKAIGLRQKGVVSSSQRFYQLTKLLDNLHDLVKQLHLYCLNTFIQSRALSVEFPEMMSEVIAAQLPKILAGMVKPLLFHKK

Test [17] can be described thus: qHTS assay to identify small molecule antagonists of the progesterone receptor (PR) signaling pathway - cell viability counter screen (AID 1346798). Note: series mostly up to about 92 µM; nearly all actives have a fitted effect of over 50% in size. The method in brief: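 In the same plates used for the beta-lactamase readout, cell viability of compound- and R5020-treated PR-UAS-bla HEK293T cells (16 hr, 37C) was assessed by CellTiter-Glo luminescence.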
Test [18] deals with Androgen receptor (Homo sapiens) (UniProt P10275). The test can be described thus: qHTS assay to identify small molecule agonists of the androgen receptor (AR) signaling pathway in the presence of an antagonist (AID 1259381; calls by dose curve; note: nearly all actives have a fitted effect of over 15% in size). The method in brief:
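AR antagonist background: nilutamide 3.0uM final. Cell line: MDA-kb2, MMTV-driven luciferase, responsive to both AR and GR. Exposure 16hr, 37C, no CO2; ONE-Glo luminescence.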

A short description of test [19]: qHTS assay to identify small molecule agonists of the progesterone receptor (PR) signaling pathway - cell viability counter screen (AID 1346799; calls by dose curve; note: nearly all actives have a fitted effect of over 45% in size). The method in brief:
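Multiplexed viability read: CellTiter-Glo luminescence, 30 min RT, following LiveBLAzer FRET measurement on PR-UAS-bla HEK293T cells exposed to compounds 16 hr.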

Test [20] deals with Estrogen receptor beta (Homo sapiens) (UniProt Q92731). The test can be described thus: qHTS assay to identify small molecule antagonists of the estrogen receptor beta (ER-beta) signaling pathway (AID 1259378; active = well fitted inhibition curve with a large enough effect in the signal ratio in the repeat runs, not every such curve was filed as active; the % refers to the signal ratio). In a few lines:
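ER-beta-UAS-bla HEK293T (GripTite) cells in 2% charcoal-stripped FBS medium were preincubated 6 hr at 37C, dosed with compound, then stimulated with 1 nM E2 (final) for 16 hr; beta-lactamase reporter read by B/G FRET fluorescence after 2 hr substrate loading.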

SMILES strings stand for the structures. A number with no mark means an inactive call. Inconclusive results are not listed. Activity calls are given as the source filed them. Unless noted, calls come from the whole dose curve; as a rule, active = well fitted curve in the direction sought with a large enough effect in the repeat runs; inconclusive = weak or mixed curves; inactive = no such curve, though single readings can be large; an effect the other way counts as inactive or inconclusive.

For seven compounds, Potency and outcome results are on record in PubChem BioAssay (Tox21).

Thyrotropin-releasing hormone receptor (Homo sapiens), sequence (P34981 whole entry, looked up): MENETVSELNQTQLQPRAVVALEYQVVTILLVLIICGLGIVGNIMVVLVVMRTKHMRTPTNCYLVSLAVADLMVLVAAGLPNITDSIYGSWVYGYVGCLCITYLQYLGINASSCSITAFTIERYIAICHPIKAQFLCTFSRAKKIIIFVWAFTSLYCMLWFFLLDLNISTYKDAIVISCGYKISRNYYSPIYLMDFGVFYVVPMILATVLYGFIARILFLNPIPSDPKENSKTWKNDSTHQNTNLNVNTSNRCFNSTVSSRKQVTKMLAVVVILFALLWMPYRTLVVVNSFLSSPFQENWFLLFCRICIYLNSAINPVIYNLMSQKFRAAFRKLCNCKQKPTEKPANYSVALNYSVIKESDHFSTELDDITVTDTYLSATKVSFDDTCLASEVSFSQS
Thyrotropin receptor (Homo sapiens), sequence (P16473 whole entry, looked up): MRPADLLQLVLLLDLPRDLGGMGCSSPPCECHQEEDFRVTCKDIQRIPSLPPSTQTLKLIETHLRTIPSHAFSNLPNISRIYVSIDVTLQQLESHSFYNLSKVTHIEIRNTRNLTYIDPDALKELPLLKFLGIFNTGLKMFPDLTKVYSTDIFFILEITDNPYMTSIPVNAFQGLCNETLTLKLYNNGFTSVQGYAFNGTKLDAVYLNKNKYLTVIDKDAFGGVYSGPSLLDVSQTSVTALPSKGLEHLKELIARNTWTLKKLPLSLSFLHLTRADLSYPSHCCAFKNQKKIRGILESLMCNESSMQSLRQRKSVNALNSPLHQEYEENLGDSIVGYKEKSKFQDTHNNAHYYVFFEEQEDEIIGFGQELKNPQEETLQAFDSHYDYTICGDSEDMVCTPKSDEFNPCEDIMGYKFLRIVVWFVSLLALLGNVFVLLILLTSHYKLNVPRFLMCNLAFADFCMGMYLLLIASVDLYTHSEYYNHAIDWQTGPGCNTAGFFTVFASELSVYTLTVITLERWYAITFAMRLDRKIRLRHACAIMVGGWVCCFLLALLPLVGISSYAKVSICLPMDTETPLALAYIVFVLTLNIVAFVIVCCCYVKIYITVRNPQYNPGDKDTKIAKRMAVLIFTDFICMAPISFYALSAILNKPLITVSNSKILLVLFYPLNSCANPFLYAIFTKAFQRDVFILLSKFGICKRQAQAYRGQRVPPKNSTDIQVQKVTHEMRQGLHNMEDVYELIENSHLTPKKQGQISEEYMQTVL
Estrogen receptor beta (Homo sapiens), sequence (Q92731 whole entry, looked up): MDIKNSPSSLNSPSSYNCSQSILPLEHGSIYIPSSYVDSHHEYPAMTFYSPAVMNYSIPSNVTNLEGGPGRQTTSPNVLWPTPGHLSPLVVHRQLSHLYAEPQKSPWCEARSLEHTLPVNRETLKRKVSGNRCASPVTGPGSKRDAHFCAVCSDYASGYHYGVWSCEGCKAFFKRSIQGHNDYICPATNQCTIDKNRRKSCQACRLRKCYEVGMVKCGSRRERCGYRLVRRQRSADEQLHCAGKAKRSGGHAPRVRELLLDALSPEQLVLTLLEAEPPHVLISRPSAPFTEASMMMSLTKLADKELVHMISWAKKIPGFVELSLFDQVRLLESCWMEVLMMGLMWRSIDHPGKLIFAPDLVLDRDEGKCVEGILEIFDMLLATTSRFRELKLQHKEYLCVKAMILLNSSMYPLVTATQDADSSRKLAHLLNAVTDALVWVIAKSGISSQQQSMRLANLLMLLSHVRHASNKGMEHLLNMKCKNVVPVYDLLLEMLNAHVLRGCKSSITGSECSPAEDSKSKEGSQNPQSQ
Androgen receptor (Homo sapiens), sequence (P10275 whole entry, looked up): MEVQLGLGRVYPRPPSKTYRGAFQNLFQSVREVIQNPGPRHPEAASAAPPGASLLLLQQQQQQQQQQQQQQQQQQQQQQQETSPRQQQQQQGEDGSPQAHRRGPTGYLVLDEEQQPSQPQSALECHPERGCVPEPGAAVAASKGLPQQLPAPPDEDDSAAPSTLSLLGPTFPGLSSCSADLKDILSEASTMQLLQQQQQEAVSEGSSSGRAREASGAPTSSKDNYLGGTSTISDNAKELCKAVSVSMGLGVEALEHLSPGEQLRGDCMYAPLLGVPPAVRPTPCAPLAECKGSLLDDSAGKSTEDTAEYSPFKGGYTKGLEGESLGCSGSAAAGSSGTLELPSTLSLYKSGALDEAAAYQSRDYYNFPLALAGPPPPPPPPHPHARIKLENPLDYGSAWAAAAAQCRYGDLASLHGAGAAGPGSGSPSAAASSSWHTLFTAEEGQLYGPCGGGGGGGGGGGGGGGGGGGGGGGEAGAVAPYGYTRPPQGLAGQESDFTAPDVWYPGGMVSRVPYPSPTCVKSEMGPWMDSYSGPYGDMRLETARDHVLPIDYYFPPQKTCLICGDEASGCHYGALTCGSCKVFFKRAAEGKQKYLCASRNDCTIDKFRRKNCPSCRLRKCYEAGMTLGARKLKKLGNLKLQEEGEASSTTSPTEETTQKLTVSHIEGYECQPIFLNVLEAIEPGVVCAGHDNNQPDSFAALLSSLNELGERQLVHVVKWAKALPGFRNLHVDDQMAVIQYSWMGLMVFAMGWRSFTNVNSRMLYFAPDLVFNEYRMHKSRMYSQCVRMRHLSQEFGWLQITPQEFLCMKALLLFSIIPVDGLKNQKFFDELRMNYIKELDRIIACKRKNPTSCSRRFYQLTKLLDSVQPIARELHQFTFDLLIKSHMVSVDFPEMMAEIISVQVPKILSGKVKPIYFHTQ

For the compound `CCO[Si](CCCCl)(OCC)OCC`, the Potency entry in [1], in [2], in [3], in [4], in test [5] and in [6] was “inactive” throughout. In addition, the Potency entry in test [7], in test [8], in [9], in [10], in [12] and in test [14] was “inactive” each time. Moreover, the call in [11] and in test [13] was inactive.
On to `Nc1c(CC(=O)O)cccc1C(=O)c1ccc(Br)cc1`, for which the Potency result in test [1], in test [3], in [4], in test [5], in test [6] and in test [7] was “inactive” in each case. In addition, the Potency entry in [8], in test [15], in [9], in [16], in test [17] and in [10] was “inactive” in each case. Also, the Potency result in test [14] is “inactive”. The compound was classed as inactive in test [11] and in test [13].
In the case of `C/C=C(/C(=C/C)c1ccc(OC(C)=O)cc1)c1ccc(OC(C)=O)cc1`, the Potency was 29.8 µM (active) in [1], 0.0133 µM (active) in test [6] and 8.41 µM (active) in [16]. Also, the Potency entry in [3], in test [4], in [5], in test [7], in [8] and in test [15] was “inactive” throughout. Further, the Potency result in test [9], in [17], in test [10], in test [12] and in test [14] was “inactive” each time. Also, the compound was called inactive in [11] and in [13].
Take `CC(COCCO)OCCO` (stereo not drawn): the Potency entry in test [1], in test [3], in test [4], in [18], in [7] and in test [8] was “inactive” in each case. In addition, the Potency entry in test [15], in test [9], in test [16], in test [19], in [10] and in test [12] was “inactive” throughout. The compound was called inactive in test [11] and in [13].
On to `O=C(Cl)c1cc(C(=O)Cl)cc(C(=O)Cl)c1`, for which the Potency result in test [1], in test [20], in test [3], in test [4], in test [6] and in test [7] was “inactive” each time. In addition, the Potency entry in [15], in [10], in test [12] and in [14] was “inactive” throughout. Moreover, the Potency in test [8] is 68.6 µM (active). For the same compound, the call in [11] and in [13] was inactive.
On to `CC[N+](C)(CC)CCOC(=O)C(O)(c1ccccc1)C1CCCCC1` (stereo not drawn), for which the Potency result in test [1], in test [3], in test [4], in test [5], in test [6] and in [7] was “inactive” throughout. Further, the Potency result in [8], in [19] and in test [10] was “inactive” throughout. Besides, in test [11], the outcome was inactive.
In the case of `O=C1c2ccccc2S(=O)(=O)N1CCCCN1CCN(c2ncccn2)CC1`, the Potency result in [1], in test [3], in [4], in [5], in [6] and in test [8] was “inactive” in each case. In addition, the Potency result in test [15], in test [9], in test [16], in [17], in test [19] and in [10] was “inactive” throughout. In addition, the Potency entry in test [12] and in [14] was “inactive” throughout. Also, the compound was called inactive in test [11] and in test [13].
